MBD2 DNA inh – inhibitors of human MBD2 binding to methylated oligonucleotide | Q9UBB5 | TR-FRET | inhibition, % at 4.4 µM | 370,000 compounds, 0.31% hits | AID 686964; in the data active means inhibition above about 13%
UHRF1 binding – blocks human UHRF1 binding to methylated DNA; UHRF1 binding to methylated oligo, TR-FRET; inhibition, % at 4.4 µM; 370,000 compounds, 0.75% hits; in the data active means inhibition above about 21%;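 further: UHRF1 SRA domain binding a hemimethylated CpG hairpin DNA probe; 0% = median of test compound wells and 100% = reference inhibitor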
Target sequence (Q96T88 whole entry, looked up, the tested form may be a part): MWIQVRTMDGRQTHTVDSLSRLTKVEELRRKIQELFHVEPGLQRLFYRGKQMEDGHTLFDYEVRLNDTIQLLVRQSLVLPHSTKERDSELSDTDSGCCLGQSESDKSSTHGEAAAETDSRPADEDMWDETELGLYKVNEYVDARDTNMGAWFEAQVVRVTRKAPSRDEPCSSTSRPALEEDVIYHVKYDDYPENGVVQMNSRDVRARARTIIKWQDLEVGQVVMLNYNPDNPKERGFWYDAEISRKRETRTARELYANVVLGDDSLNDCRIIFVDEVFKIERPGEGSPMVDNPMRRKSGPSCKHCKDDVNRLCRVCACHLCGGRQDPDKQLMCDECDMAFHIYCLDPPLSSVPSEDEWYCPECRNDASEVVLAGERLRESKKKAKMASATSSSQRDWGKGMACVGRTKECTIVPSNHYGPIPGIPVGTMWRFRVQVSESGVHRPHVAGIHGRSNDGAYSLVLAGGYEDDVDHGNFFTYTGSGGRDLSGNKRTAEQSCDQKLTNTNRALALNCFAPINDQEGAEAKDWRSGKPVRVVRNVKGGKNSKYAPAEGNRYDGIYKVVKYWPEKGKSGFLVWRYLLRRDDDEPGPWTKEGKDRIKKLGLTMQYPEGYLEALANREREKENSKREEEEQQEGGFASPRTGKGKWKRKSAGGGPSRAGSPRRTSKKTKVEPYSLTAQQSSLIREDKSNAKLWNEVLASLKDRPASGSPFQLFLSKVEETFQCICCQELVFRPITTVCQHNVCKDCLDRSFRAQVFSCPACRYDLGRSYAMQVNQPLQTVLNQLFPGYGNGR
PLCb3 inh – blocks human PLC-beta3 enzyme activity. 370,000 compounds, 0.18% hits. Purified PLC-beta3, fluorogenic substrate, fluorescence. inhibition, % at 12.2 µM. Q01970. AID 720704; in the data active means inhibition above about 11%;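 further: 0% = median of compound wells on plate and 100% = full blocker control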
LEDGF integ inh – blocks HIV-1 LEDGF/p75-dependent DNA integration | TR-FRET IN-LEDGF/p75 DNA integration, Eu/Cy5 | inhibition, % at 3.7 µM | 370,000 compounds, 0.64% hits;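 active means inhibition above the screen-wide mean plus 3 SD, cut at about 13% in these data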;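 further: signal is the Cy5 over europium emission ratio at 671 and 618 nm; 0% = plate median of compound wells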
PLCg1 inh – blocks human PLC-gamma1 enzyme activity | P19174 | purified PLC-gamma1, fluorogenic substrate, fluorescence | inhibition, % at 12.2 µM | 370,000 compounds, 0.84% hits | AID 720700
PLCg1 ctr – inhibits human PLC-gamma1 in PLC-beta3 counter-screen; shares compounds with PLCg1 inh; AID 743258; inhibition, % at 12.3 µM; purified PLC-gamma1, fluorogenic substrate, fluorescence; 3,300 compounds, 3.1% hits
PLCbeta3 conf – confirmation of human PLC-beta3 inhibitors | shares compounds with PLCg1 inh | purified PLC-beta3, fluorogenic substrate fluorescence | inhibition, % at 12.3 µM | 3,300 compounds, 1% hits | AID 743261; in the data active means inhibition above about 11%
* hit, by the source's call. A selection: hits, their analogues and other compounds. The true share with any hit is near 2.3%. Unless noted, no stated cut-off is given here; in the data, active means inhibition above about 9.5%; inactive means the rest.

Screening O=C(Nc1cccc([N+](=O)[O-])c1)NC1CCCCN(Cc2cccc(Cl)c2)C1=O (centres undefined) returned MBD2 DNA inh -2.1, UHRF1 binding 0.0, PLCb3 inh -2.7, LEDGF integ inh -1.2 and PLCg1 inh -0.9.
`CCNCc1cc(OCC)c(OCC(=O)NCCc2ccccc2)cc1Cl` gave MBD2 DNA inh -0.7, UHRF1 binding 9.9, PLCb3 inh -4.8, LEDGF integ inh 5.8, PLCg1 inh 11.9*, PLCg1 ctr -7.7 and PLCbeta3 conf -1.5.
`COc1ccc(CN2C(=O)CN=C2Nc2cccc(C)c2C)cc1` gave MBD2 DNA inh -0.3, UHRF1 binding 2.5, PLCb3 inh 6.3, LEDGF integ inh 1.7, PLCg1 inh 9.8*, PLCg1 ctr -3.7 and PLCbeta3 conf -1.1.
For CC[C@H]1OC(=O)[C@H](C)[C@@H](O[C@H]2C[C@@](C)(OC)[C@@H](O)[C@H](C)O2)C(C)[C@@H](O[C@@H]2O[C@H](C)C[C@H](N(C)C)[C@H]2O)[C@](C)(O)C[C@@H](C)CN(C)[C@H](C)[C@@H](O)[C@]1(C)O (some centres undefined) the results were MBD2 DNA inh 3.5, UHRF1 binding 2.0, PLCb3 inh -1.8, LEDGF integ inh -4.2 and PLCg1 inh 0.4.
For Cc1ccc2[nH]c(O)c(N=NC(=O)CCc3ccccc3)c2c1Br the results were MBD2 DNA inh -3.6, UHRF1 binding 4.2, PLCb3 inh 4.5, LEDGF integ inh 2.8, PLCg1 inh 9.9*, PLCg1 ctr -7.3 and PLCbeta3 conf -2.2.
CC12CCC(C/C1=N/O)C2(C)C (centres undefined) was read as MBD2 DNA inh -0.2, UHRF1 binding 3.3, PLCb3 inh -1.9, LEDGF integ inh -5.9, PLCg1 inh 10.0*, PLCg1 ctr -3.9 and PLCbeta3 conf 1.3.
For CCCCCC(=O)NC(=S)Nc1ccc(Cl)cn1 the results were MBD2 DNA inh 2.2, UHRF1 binding 7.4, PLCb3 inh 1.2, LEDGF integ inh -0.6, PLCg1 inh 10.3*, PLCg1 ctr -5.4 and PLCbeta3 conf -5.5.
`O=C(Nc1ccccc1Oc1ccccc1)NC1CCCCN(Cc2cccc(Cl)c2)C1=O` (centres undefined) gave MBD2 DNA inh -6.2, UHRF1 binding -3.2, PLCb3 inh 5.5, LEDGF integ inh 7.4 and PLCg1 inh 1.4.
For COCC(=O)N1CCCC(CNS(=O)(=O)c2ccc(OC)cc2)C1 (centres undefined) the results were MBD2 DNA inh 1.2, UHRF1 binding 2.1, PLCb3 inh 4.6, LEDGF integ inh 1.3, PLCg1 inh 14.2*, PLCg1 ctr -5.4 and PLCbeta3 conf -6.1.
Screening O=C(COc1ccc(/C=N/NS(=O)(=O)c2ccccc2)cc1)NCc1ccccc1 returned MBD2 DNA inh -5.2, UHRF1 binding -1.0, PLCb3 inh 1.8, LEDGF integ inh -3.5 and PLCg1 inh 4.7.
Screening CC(C)NC(=O)CN1C(=O)c2ccccc2S1(=O)=O returned MBD2 DNA inh -0.5, UHRF1 binding -4.5, PLCb3 inh 2.9, LEDGF integ inh 0.1 and PLCg1 inh -4.9.
`COC(=O)c1c(-c2c(Cl)cccc2Cl)noc1C(=O)NNC(=O)N(C)C` gave MBD2 DNA inh -0.3, UHRF1 binding 1.4, PLCb3 inh 1.1, LEDGF integ inh 8.0, PLCg1 inh 9.8*, PLCg1 ctr 4.0 and PLCbeta3 conf -1.3.
For COc1ccc(S(=O)(=O)N2CCC(N3CCCCC3)CC2)cc1 the results were MBD2 DNA inh -1.3, UHRF1 binding -0.1, PLCb3 inh 5.5, LEDGF integ inh 1.2, PLCg1 inh 9.7*, PLCg1 ctr -1.4 and PLCbeta3 conf -0.5.
`COc1ccc(S[C@]2(C(=O)N(C)C)CC(=O)N(c3ccccc3)[C@@H]2c2ccc(OC)cc2)cc1` gave MBD2 DNA inh 1.3, UHRF1 binding -0.2, PLCb3 inh -0.9, LEDGF integ inh 1.8 and PLCg1 inh 0.2.
Screening COC(=O)[C@]12C[C@H](CC(=O)NCc3cccs3)C(=O)N(Cc3ccc4c(c3)OCO4)C1=C[C@H](C(C)C)O[C@@H]2C1CC1 returned MBD2 DNA inh -0.6, UHRF1 binding -1.9, PLCb3 inh 1.8, LEDGF integ inh 4.4 and PLCg1 inh -0.2.
`COc1ccc(NC(=O)C(Sc2nnc(-c3ccncc3)n2-c2ccccc2C)c2ccccc2)cc1Cl` (centres undefined) gave MBD2 DNA inh -6.0, UHRF1 binding 1.0, PLCb3 inh 4.0, LEDGF integ inh 4.1, PLCg1 inh 10.8*, PLCg1 ctr 1.7 and PLCbeta3 conf -3.4.
For O=C1Nc2ccccc2C(=O)N2[C@H](c3ccccc3)[C@@H]3C(=O)N(Cc4ccccc4)C(=O)[C@@H]3[C@H]12 the results were MBD2 DNA inh -4.5, UHRF1 binding -0.1, PLCb3 inh -4.3, LEDGF integ inh 0.8 and PLCg1 inh -2.4.
`CCCCc1cccc2[nH]cc(C)c12` gave MBD2 DNA inh 4.1, UHRF1 binding 2.5, PLCb3 inh -10.8, LEDGF integ inh 0.4 and PLCg1 inh -4.7.
`CC(C)(C)NC(=O)c1cccc2c1OC(C)(C)C2` gave MBD2 DNA inh 1.6, UHRF1 binding 7.2, PLCb3 inh -5.7, LEDGF integ inh -7.1, PLCg1 inh 15.9*, PLCg1 ctr -2.1 and PLCbeta3 conf -0.7.
For CC(C)(C)N(Cc1cn(Cc2ccccc2)nn1)S(=O)(=O)c1ccc(N2CCCCC2)cc1Br the results were MBD2 DNA inh -7.3, UHRF1 binding -0.5, PLCb3 inh -9.5, LEDGF integ inh 3.5 and PLCg1 inh -5.0.
CC1=CCn2c(=O)c3ccccc3c(=O)n2C1 was read as MBD2 DNA inh -0.2, UHRF1 binding 2.2, PLCb3 inh 1.4, LEDGF integ inh -0.9, PLCg1 inh 10.7*, PLCg1 ctr 7.8 and PLCbeta3 conf 1.8.
Cc1ccc(C(=O)OCC(=O)Nc2ccccc2C(F)(F)F)cc1S(=O)(=O)N1CCCCC1 was read as MBD2 DNA inh -0.3, UHRF1 binding -0.3, PLCb3 inh -4.1, LEDGF integ inh -1.2, PLCg1 inh 9.8*, PLCg1 ctr 2.9 and PLCbeta3 conf 4.6.
For COC(=O)c1cc(C(C)c2ccccc2O)n2ccccc12 (centres undefined) the results were MBD2 DNA inh -6.2, UHRF1 binding -1.4, PLCb3 inh inactive, LEDGF integ inh 5.6 and PLCg1 inh inactive.
For O=C1NC(=O)C(=Cc2ccccc2)N1 the results were MBD2 DNA inh 3.9, UHRF1 binding -1.5, PLCb3 inh 11.5*, LEDGF integ inh -4.0, PLCg1 inh 7.5, PLCg1 ctr 0.0 and PLCbeta3 conf 3.7.
Screening CCOC(=O)C1CCCN(C(=O)c2ccc3c(c2)CCO3)CC1 (centres undefined) returned MBD2 DNA inh -5.3, UHRF1 binding -4.1, PLCb3 inh 0.7, LEDGF integ inh 2.3 and PLCg1 inh 2.7.
C=CCN(C(=O)CNC(=O)c1cccs1)C(C(=O)NC1CCCCC1)c1cccnc1 (centres undefined) was read as MBD2 DNA inh 4.0, UHRF1 binding -0.4, PLCb3 inh 8.5, LEDGF integ inh 5.5, PLCg1 inh 9.7*, PLCg1 ctr 7.8 and PLCbeta3 conf 5.1.
